From the supplement of paper PMC11732987, “Enantioselective OTUD7B fragment discovery through chemoproteomics screening and high-throughput optimisation” (Communications Chemistry, 2025)
Values without a mark were called inactive.

Columns and labels:
Test in all cases: log2 ratio of Biotin-Ahx-Ub-VS probe labelling (fragment/DMSO); higher = less target engagement (more negative = stronger competition), active = hit call of the paper (q ≤ 0.05, log2 ratio ≤ -1)
Conditions in all cases: compound concentration: 200 uM; treatment time: 3 h
ALG13 = molecular target: T1, ALG13 (UniProt Q9NP73)
T1 sequence (whole entry): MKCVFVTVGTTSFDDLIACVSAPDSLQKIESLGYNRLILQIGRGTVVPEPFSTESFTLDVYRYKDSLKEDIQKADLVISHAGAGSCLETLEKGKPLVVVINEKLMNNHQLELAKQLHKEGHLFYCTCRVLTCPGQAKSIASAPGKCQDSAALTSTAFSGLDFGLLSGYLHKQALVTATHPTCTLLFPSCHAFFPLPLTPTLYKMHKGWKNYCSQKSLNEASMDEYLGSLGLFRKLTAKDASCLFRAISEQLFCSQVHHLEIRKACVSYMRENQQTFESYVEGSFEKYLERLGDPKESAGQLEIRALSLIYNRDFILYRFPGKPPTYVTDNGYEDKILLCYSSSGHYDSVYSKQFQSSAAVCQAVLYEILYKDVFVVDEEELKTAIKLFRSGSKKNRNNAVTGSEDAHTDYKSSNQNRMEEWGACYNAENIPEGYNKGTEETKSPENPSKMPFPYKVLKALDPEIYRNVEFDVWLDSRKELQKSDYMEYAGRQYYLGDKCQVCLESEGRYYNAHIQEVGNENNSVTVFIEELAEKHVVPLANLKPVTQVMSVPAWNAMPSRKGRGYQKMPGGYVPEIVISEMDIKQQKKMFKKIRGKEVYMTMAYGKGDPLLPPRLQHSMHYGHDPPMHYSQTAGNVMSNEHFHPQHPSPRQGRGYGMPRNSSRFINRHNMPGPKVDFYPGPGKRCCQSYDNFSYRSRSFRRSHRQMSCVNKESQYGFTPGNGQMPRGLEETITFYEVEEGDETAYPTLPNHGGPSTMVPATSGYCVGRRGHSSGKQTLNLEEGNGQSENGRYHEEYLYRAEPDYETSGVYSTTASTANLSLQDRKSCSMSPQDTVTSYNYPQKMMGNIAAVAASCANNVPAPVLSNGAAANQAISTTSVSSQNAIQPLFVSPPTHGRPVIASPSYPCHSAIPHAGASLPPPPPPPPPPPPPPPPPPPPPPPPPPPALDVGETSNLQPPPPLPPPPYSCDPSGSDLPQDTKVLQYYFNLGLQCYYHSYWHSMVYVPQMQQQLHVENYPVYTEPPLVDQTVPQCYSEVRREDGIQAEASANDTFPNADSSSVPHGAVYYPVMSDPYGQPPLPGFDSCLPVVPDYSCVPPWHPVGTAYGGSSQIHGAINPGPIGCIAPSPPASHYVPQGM
Outline: (§1)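 Using Biotin-Ahx-Ub-VS at 0.5 µM final for 1 h, DUBs were labelled in HEK293T lysate (495 µg per sample) that had first been treated in triplicate with fragment at 200 µM or vehicle for 3 h. NeutrAvidin enrichment, LysC and trypsin digestion and diaPASEF LC-MS/MS followed. Spectronaut label-free quantities were global-median-normalised. Values are average log2 fragment/vehicle ratios by unpaired t-test, using proteins with ≥2 unique peptides.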

ATXN3 = ATXN3 (UniProt P54252)
Outline: as §1

BAP1 = molecular target: T2, BAP1 (UniProt Q92560)
T2 sequence (whole entry): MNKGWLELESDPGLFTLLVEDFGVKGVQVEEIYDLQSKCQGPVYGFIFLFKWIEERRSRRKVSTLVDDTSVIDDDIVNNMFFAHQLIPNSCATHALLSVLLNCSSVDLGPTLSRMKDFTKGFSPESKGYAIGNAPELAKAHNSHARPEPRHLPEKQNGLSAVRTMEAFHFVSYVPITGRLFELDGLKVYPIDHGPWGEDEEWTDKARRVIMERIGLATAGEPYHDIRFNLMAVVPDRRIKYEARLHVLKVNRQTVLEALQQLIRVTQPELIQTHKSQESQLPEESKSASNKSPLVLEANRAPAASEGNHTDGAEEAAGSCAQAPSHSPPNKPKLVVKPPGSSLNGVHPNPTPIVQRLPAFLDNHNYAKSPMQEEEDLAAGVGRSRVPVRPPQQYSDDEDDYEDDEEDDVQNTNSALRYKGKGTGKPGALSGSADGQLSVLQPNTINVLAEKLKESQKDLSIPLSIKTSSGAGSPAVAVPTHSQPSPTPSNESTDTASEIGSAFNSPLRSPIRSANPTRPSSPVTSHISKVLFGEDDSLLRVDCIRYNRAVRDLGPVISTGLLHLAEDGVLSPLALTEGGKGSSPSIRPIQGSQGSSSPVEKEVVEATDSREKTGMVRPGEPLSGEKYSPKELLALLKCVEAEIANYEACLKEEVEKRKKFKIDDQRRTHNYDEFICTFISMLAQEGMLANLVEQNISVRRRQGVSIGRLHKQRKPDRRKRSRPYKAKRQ
Outline: as §1

EIF3F = EIF3F (UniProt O00303)
Outline: as §1

EIF3H = EIF3H (UniProt O15372)
Outline: as §1

FAM105A = molecular target: T3, FAM105A (UniProt Q9NUU6)
T3 sequence (whole entry): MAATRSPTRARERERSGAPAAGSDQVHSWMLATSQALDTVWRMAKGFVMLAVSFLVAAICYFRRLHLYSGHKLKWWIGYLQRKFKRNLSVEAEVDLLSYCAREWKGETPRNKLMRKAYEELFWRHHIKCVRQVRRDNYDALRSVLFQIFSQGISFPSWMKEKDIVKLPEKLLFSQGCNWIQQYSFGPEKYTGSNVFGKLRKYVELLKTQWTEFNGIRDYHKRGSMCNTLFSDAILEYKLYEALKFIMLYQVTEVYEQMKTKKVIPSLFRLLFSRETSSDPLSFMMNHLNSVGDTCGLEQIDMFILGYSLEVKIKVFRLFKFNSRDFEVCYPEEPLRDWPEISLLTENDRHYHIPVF
Outline: as §1

OTUB1 = OTUB1 (UniProt Q96FW1)
Outline: as §1

OTUD4 = molecular target: T4, OTUD4 (UniProt Q01804)
T4 sequence (whole entry): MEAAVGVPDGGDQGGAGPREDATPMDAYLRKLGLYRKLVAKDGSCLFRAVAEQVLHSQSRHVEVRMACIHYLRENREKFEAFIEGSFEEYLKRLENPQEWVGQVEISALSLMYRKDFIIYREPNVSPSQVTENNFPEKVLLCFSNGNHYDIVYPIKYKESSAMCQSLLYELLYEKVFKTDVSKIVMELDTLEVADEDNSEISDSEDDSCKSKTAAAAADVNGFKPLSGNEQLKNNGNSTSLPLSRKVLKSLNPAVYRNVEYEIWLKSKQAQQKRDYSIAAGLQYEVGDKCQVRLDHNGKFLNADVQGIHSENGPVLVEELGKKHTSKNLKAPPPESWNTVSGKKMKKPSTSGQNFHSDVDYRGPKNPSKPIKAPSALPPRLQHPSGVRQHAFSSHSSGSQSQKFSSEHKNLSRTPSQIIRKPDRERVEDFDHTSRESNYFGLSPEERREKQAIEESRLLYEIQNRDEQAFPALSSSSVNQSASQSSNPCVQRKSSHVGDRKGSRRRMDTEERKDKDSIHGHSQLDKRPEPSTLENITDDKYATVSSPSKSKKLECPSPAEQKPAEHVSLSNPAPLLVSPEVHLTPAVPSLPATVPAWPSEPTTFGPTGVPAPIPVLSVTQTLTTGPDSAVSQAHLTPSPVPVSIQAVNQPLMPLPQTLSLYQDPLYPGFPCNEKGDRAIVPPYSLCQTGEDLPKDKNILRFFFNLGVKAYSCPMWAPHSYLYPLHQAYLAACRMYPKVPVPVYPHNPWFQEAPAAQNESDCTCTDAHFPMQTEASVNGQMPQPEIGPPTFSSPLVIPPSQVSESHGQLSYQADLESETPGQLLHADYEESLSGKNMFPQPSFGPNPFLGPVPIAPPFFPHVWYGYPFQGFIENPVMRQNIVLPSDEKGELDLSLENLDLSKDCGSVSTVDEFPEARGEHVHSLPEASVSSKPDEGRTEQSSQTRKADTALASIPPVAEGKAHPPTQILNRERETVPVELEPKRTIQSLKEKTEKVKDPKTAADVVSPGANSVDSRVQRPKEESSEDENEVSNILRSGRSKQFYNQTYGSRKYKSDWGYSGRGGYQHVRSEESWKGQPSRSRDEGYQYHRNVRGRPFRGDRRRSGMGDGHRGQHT
Outline: as §1

OTUD5 = molecular target: T5, OTUD5 (UniProt Q96G74)
T5 sequence (whole entry): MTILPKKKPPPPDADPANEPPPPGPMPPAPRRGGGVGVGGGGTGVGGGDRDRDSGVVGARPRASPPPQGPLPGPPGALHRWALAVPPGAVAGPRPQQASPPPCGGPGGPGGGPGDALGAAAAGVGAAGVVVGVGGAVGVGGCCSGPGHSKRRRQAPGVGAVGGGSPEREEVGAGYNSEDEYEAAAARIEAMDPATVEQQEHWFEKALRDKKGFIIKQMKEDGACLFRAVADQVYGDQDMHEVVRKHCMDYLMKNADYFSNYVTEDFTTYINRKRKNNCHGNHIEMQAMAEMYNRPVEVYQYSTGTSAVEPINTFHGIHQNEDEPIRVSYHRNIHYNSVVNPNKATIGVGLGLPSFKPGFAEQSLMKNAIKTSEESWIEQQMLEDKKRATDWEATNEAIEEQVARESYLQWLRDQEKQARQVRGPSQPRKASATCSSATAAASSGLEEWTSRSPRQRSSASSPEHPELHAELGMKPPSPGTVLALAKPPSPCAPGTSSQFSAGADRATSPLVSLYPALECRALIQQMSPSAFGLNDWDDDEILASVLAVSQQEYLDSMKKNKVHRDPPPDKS
Outline: as §1

Chain of OTUB1 (Q96FW1 whole entry): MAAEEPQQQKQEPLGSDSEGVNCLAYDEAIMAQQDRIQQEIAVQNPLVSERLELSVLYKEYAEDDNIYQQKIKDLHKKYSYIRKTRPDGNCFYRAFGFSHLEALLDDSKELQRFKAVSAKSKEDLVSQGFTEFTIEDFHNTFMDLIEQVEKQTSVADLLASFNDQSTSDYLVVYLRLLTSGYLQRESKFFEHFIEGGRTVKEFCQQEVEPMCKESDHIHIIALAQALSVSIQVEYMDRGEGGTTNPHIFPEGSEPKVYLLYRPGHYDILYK
Chain of EIF3F (O00303 whole entry): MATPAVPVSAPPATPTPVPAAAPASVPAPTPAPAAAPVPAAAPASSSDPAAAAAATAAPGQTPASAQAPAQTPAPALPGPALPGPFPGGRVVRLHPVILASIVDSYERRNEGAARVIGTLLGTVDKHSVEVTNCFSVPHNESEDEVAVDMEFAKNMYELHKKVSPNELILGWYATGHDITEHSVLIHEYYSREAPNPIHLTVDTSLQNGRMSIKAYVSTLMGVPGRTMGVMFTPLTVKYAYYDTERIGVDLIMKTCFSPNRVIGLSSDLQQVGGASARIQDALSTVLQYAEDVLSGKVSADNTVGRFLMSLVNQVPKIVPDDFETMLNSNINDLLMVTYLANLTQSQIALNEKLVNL
Chain of ATXN3 (P54252 whole entry): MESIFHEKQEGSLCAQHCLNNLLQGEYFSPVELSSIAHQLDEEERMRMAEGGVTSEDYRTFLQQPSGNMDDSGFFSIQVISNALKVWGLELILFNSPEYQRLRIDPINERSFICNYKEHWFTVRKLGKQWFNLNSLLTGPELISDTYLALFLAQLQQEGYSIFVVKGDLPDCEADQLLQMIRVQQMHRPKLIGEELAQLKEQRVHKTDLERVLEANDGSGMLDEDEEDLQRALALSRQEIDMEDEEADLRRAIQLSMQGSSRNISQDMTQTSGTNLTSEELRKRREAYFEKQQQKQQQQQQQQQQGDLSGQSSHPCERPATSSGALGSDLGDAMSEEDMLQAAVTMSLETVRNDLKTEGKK
Chain of EIF3H (O15372 whole entry): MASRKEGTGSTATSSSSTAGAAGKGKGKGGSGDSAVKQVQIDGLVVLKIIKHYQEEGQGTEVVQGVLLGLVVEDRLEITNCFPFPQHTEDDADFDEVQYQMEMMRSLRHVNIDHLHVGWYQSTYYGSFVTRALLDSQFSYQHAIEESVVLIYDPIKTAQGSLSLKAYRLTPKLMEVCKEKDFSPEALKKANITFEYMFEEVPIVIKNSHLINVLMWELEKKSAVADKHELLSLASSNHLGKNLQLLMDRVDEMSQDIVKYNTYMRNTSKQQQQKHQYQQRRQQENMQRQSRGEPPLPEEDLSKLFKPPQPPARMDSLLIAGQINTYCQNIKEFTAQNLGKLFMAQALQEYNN

For `Cc1ccccc1CN(C)C(=O)CCl`, the “log2 ratio of Biotin-Ahx-Ub-VS probe labelling” value (shortened to “log2 ratio”) (ALG13) was -0.539, the “log2 ratio” value (ATXN3) was -1.13 (active) and the “log2 ratio” value (BAP1) was -2.27 (active). The “log2 ratio” value (EIF3F) was -0.115, the “log2 ratio” value (EIF3H) was 0.207 and the “log2 ratio” value (FAM105A) was -0.463. For the same compound, the “log2 ratio” value (OTUB1) was -0.437, the “log2 ratio” value (OTUD4) was -0.914 and the “log2 ratio” value (OTUD5) was -1.15 (active).
